Screening results as filed in PubChem.
FLuc modulator: inhibits or activates purified firefly luciferase, miR-21 counter-screen | 360,000 compounds, 6.9% hits | purified FLuc, Km substrates, luminescence inhibition | P08659 | Potency, µM (series often up to 57.5 µM), most hits filed as inhibitors; note: nearly all actives have a fitted effect of over 55% in size
Target sequence (P08659 whole entry, looked up): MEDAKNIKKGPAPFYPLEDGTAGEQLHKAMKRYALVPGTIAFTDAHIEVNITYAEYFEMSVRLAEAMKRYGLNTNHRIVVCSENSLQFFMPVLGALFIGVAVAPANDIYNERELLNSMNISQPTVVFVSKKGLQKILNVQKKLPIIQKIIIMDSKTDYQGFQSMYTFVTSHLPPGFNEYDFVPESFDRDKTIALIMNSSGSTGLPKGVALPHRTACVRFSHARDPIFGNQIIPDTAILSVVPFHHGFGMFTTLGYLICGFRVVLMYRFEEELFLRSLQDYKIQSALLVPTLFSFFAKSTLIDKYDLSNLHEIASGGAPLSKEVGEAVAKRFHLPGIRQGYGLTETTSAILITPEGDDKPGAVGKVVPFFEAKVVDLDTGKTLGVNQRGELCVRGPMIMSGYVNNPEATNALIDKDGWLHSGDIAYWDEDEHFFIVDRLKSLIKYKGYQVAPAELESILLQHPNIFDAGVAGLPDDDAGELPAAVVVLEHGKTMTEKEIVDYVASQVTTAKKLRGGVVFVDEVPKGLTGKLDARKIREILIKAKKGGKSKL
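Purified P. pyralis luciferase, 10 nM final, with Km-level 10 uM D-luciferin and 10 uM ATP in 50 mM Tris acetate pH 7.5, 10 mM Mg acetate, 0.01% Tween-20, 0.05% BSA; 6-point qHTS titration about 60 µM downward; luminescence read.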
ELG1 repair inh: inhibitors of ELG1-dependent DNA repair in HEK293T cells. HEK293T ELG1-luciferase reporter, luminescence, 16 h; DNA damage induced by 5-fluorouridine. Potency, µM (series often up to 46.1 µM), most hits filed as inhibitors. 330,000 compounds, 2.3% hits. AID 504467; note: nearly all actives have a fitted effect of over 55% in size
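Cells (2,000 per well) received 5-fluorouridine plus test compound or DMSO and were incubated 16 hr at 37 °C, 5% CO2. Luciferase activity was read by luminescence 30 min after ONE-Glo addition; signal suppression marked inhibition of damage-induced ELG1 function.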
ELG1 genotox: inducers of genotoxicity in HEK293T ELG1-luciferase cells | HEK293T ELG1-luciferase reporter, luminescence, 16 h | Potency, µM (titrated, usually from 46 µM), actives largely listed as activators | 330,000 compounds, 1.3% hits; note: nearly all actives have a fitted effect of over 60% in size
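Quantitative HTS format in 1536-well plates. HEK293T ELG1-luciferase reporter cells receive test compound and are incubated 16 hr at 37 °C, 5% CO2; ONE-Glo added, 30 min room temperature, then luminescence read.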
SMN2 splice enh: SMN2 splice variant enhancement. HEK293 SMN2-luciferase splicing reporter, luminescence, 30-36 h. Potency, µM (highest dose often 46.1 µM), hits mostly activators. 210,000 compounds, 2.8% hits. AID 1458; note: nearly all actives have a fitted effect of over 55% in size
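qHTS luciferase splicing reporter: luminescence rises when SMN2 exon 7 is included in transfected HEK293 cells. Compound exposure lasted 30-36 h at 37C, with 4.5 mM final sodium butyrate as control, followed by a ONE-Glo read.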
NPC1 promoter act: NPC1 promoter activation; Huh7 NPC1 promoter luciferase reporter, 24 h; Potency, µM (highest dose often 9.22 µM), usual class: activators; 320,000 compounds, 2.4% hits; note: nearly all actives have a fitted effect of over 60% in size
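Stably transfected Huh7 (NPC1 promoter→luciferase), 1500 cells/well in Opti-MEM + 10% FBS, 2 h settle, then compound 24 h at 37 °C. Luminescence after 10 min with Amplite reagent.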
Rab9 promoter act: activates the Rab9 promoter; Potency, µM (top dose mostly 9.22 µM), actives largely listed as activators; 320,000 compounds, 2.8% hits; Huh7 Rab9 promoter-luciferase reporter, luminescence, 24 h; note: nearly all actives have a fitted effect of over 60% in size
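Cell-based reporter: Huh7 stable for Rab9 promoter-driven luciferase, plated in reduced-serum medium with 10% FBS at 1500 cells/well, compound-treated 24 h at 37 °C, luminescence read after 10 min reagent.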
A number is an active result; n = inactive; u = inconclusive; x = not tested or not shown. Only some compounds are listed: those with a hit (about 9.2% of all), similar ones and a draw of the others. Calls come from the whole dose curve; as a rule, active = well fitted curve in the direction sought with a large enough effect; inconclusive = small, poorly fitted or top-dose-only effect, or another doubt; inactive = no such curve, though single readings can be large; an effect the other way counts as inactive or inconclusive.

SMILES	FLuc modulator	ELG1 repair inh	ELG1 genotox	SMN2 splice enh	NPC1 promoter act	Rab9 promoter act
CC(C)COc1ccc(Nc2ncnc3ccc(Br)cc23)cc1	n	x	x	n	x	x
Cc1ccc(S(=O)(=O)Nc2cccc(-c3ccc(N4CCCCCC4)nn3)c2)cc1C	6.01µM	u	u	x	u	3.16µM
COc1ccccc1CNc1ccc(N2CCCCC2)cc1	15.1µM	u	u	n	n	n
Cc1ccccc1C(=O)N1CCC(N2CCN(Cc3ccc(F)cc3)C(=O)C2=O)CC1	n	x	x	x	x	x
O=C(c1cc2cc([N+](=O)[O-])ccc2oc1=O)N1CCN(C2CCCCC2)CC1	n	n	n	n	n	n
CN(C)c1ccc(NC(=O)Nc2ccc3snnc3c2)cc1	7.6µM	u	n	n	u	u
CCn1c(C)nc2cc(C(=O)NNC(=S)Nc3ccccc3)ccc21	12µM	u	10µM	n	0.45µM	0.79µM
CCOC(=O)CCSc1nc(C)c2cc(OC)ccc2n1	13µM	u	u	n	u	u
CCOc1ccc(C(CC(=O)O)NC(=O)COc2ccccc2OC)cc1OC (stereo not given)	n	n	n	22µM	n	n
Cc1cc(=O)n2[nH]c(N)c(N=Nc3ccccc3F)c2n1	u	n	n	n	n	n
Cn1/c(=N/NC(=O)c2ccccc2Br)sc2ccccc21	15.1µM	u	u	u	u	3.98µM
CC(=O)c1ccc(NC(=O)C2CC(=O)N(Cc3ccccc3)C2)cc1 (stereo not given)	9.5µM	u	18µM	u	u	u
COCCNC(=O)/C(C#N)=C/c1cc(C(C)C)c(OC)cc1C	n	n	n	n	n	n
Cc1c(Cl)cccc1NC(=S)NNS(=O)(=O)c1ccc([N+](=O)[O-])cc1	n	n	n	x	n	n
C#CCN(C)CCCOc1ccc(Cl)cc1Cl	13µM	u	n	n	u	u
NC(=O)c1cc2ccc(O)cc2oc1=NCc1ccccc1	n	9.2µM	n	n	n	n
CC(C)n1cnc2cc(NCc3ccco3)ccc21	16.9µM	u	n	u	u	u
Cc1nc(N2CCOCC2)nc(Oc2ccccc2)c1[N+](=O)[O-]	n	u	n	x	n	n
Cc1ccc(S(=O)(=O)N2CCOCC2)cc1C(=O)OCC(=O)N(Cc1ccccc1)C(C)C	n	20.6µM	n	x	n	n
COC(=O)COc1cc2ccccc2cc1C(=O)Nc1ccccc1	9.5µM	n	n	n	n	n
Cc1ccc(-c2noc(CNC(=O)c3ccc(C(C)(C)C)cc3)n2)cc1	n	x	x	n	x	x
Fc1ccccc1C1CCN(Cc2nc(CC3CC3)no2)C1 (stereo not given)	17µM	u	u	x	u	u
CCOc1nc(NCc2ccco2)nc(Nc2ccc(OC)cc2)n1	u	u	n	n	n	n
O=C(N/N=C\c1c(O)ccc2ccccc12)c1ccc(O)cc1	12µM	n	n	x	n	n
COc1ccc(-c2nn(-c3ccccc3)cc2C(=O)Nc2ccccc2OC)cc1	n	x	x	n	x	x
SMILES	FLuc modulator	ELG1 repair inh	ELG1 genotox	SMN2 splice enh	NPC1 promoter act	Rab9 promoter act
COc1ccc(N(CC(=O)N/N=C/c2cccnc2)S(=O)(=O)c2ccc(C)cc2)cc1OC	n	n	n	x	n	n
CCN(c1ccccc1)S(=O)(=O)c1cc(NC(=O)CN2CCN(C)CC2)ccc1Cl	x	n	n	x	x	x
Cn1c(=O)c(C(=O)Nc2cnccn2)c(O)c2ccccc21	n	u	n	13µM	n	u
CCCCNC(=O)CSc1nnc(-c2cccc(S(=O)(=O)N3CCOCC3)c2)o1	n	n	n	x	n	n
CC1(C)Cc2nc3sc4c(SCC(=O)NCc5ccccc5)ncnc4c3cc2CO1	2.7µM	u	4.1µM	u	n	n
O=C(CCC1CCCCC1)Nc1ccccc1-c1ccccc1	n	n	n	n	n	n
O=C(NNC(=O)c1ccc2ccccc2c1O)c1cccs1	27µM	u	n	x	n	n
O=C(/C=C/c1cccs1)Nc1scc(-c2ccccc2)c1C(=O)O	3.8µM	u	u	11µM	1.4µM	1.1µM
CC(C)(C)OC(=O)NCCCC[C@H](NC(=O)c1nc[nH]c1C(=O)N1CCc2ccccc2C1)C(=O)OC(C)(C)C	n	8.2µM	n	x	n	n
COc1ccc(NC(=O)NC2CCCc3ccccc32)cc1OC (stereo not given)	u	u	6.5µM	x	u	n
Cc1cccc2cc(C#N)c(N3CCC(O)CC3)nc12	n	n	n	n	n	n
COc1cccc(C(=O)Oc2ccc3ccc(=O)oc3c2)c1	5.36µM	n	n	x	n	n
CN(C)c1c(F)cc(C(=O)NCc2ccccc2)cc1F	u	n	n	x	n	n
COc1ccccc1CNS(=O)(=O)c1ccc2c(c1)NC(=O)C(C)C(=O)N2 (stereo not given)	n	x	x	x	x	x
Nc1ccc(C(=O)N/N=C/c2cn(Cc3ccccc3)c3ccccc23)cc1	17µM	n	n	x	n	n
CC1=NN(c2ccccc2)C(=O)/C1=C/c1cc(C)n(C2CC2)c1C	2.39µM	n	n	n	n	n
c1cncc(-c2ccc3ncnc(NCc4ccc5c(c4)OCO5)c3c2)c1	n	u	n	x	n	n
Cc1cc(NS(=O)(=O)c2ccc(NC(=O)c3ccc([N+](=O)[O-])s3)cc2)nc(C)n1	x	u	n	x	x	x
COc1ccc(-n2c(CNC(=O)COc3ccc(Cl)cc3Cl)n[nH]c2=S)cc1	u	n	n	n	n	n
COCCn1c(C)cc(C2=NNC(=NC3CC3)SC2)c1C	0.24µM	5.2µM	n	n	n	n
Cc1ccccc1OCCCn1c(=O)sc2ccccc21	9.5µM	u	n	18µM	u	u
N#C/C(=C\c1c[nH]c2ccccc12)C(N)=O	u	n	n	x	n	n
CN(Cc1ccccc1)C(=O)c1ccc2c(c1)OCCO2	n	u	n	n	n	n
O=C(Cn1ncc2c3ccccc3n(Cc3ccccc3F)c2c1=O)N1CCCCCC1	n	x	x	n	x	x
CCOC(=O)N/N=C(/c1ccccc1)C1CCCCC1	n	n	n	n	n	n
Cn1cnc2cc(NC(=O)c3cccs3)ccc21	16.9µM	u	u	x	u	2.82µM
O=C(CN1C(=O)c2ccccc2S1(=O)=O)c1ccc2c(c1)OCCCO2	2.1µM	1µM	n	x	n	n
